Assay [1] can be described thus: inhibitors of TNFa-induced NFkB p65 translocation, primary screen, imaging, HUVEC, MLSMR starter and 10KST1 sets (AID 438;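 active means inhibition above 20% together with a positive visual image hit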;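 further: compound added about 3h40 before a 20 min TNFalpha stimulation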;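 on inhibition: signal is the nuclear over cytoplasmic p65 intensity ratio per well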). The conditions noted are these: HUVEC TNFa-induced p65 nuclear translocation; cell count: measured here: nuclei count (cytotoxicity indicator), at 2.08 µM; inhibition: at 2 µM, stronger effect = higher value, 0% TNFa-plus-vehicle, 100% no-TNFa wells.
The nature of assay [2]: inhibitors of mutant huntingtin aggregation, primary screen, imaging, exon1htt(103Q)mCFP cells, high-content imaging (AID 483;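 active means visual image review flags a hit and inhibition of aggregation exceeds 20%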;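 further: compound exposure lasted 3 days before fixation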;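 on nuclei count: percent of the per-plate median nuclei count of sample wells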). The conditions noted are these: exon1htt(103Q)mCFP cell line, aggregate imaging, at 2 µM; inhibition of aggregation: stronger effect = higher value; nuclei count: measured here: cell count, toxicity.
Assay [3] is described as follows: inhibitors of E-selectin induction by TNFa, primary screen, imaging, HUVEC, immunofluorescence, MLSMR starter and 10KST1 sets (AID 487).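 On inhibition: signal is fraction of cell area covered by stained E-selectin grains.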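 On nuclei count: 100% = median nuclei count of all wells on the same plate.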 The note with it: HUVEC TNFalpha-induced E-selectin immunofluorescence imaging, at 2 µM; inhibition: stronger effect = higher value; nuclei count: measured here: cell number, toxicity.
Assay [4] is described as follows: DUSP6 inhibitors restoring Erk phosphorylation by chemical complementation, primary imaging in DUSP6-transfected HeLa (AID 609;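 active means compounds giving at least 50% inhibition in the cell-based MKP-3 phosphatase rescue imaging test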;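 on inhibition: phospho-Erk level distribution per well compared with pooled transfected vehicle control wells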). The conditions noted are these: HeLa MKP-3 transfected, phospho-Erk imaging KS statistic, at 10 µM, cells stimulated with TPA for 15 min.
Assay [5] addresses Dual specificity protein phosphatase 6 (Homo sapiens) (UniProt Q16828). The description is as above. The conditions noted are these: HeLa MKP-3 transfected, phospho-Erk imaging KS statistic; at 10 µM; stronger effect = higher value; cells stimulated with TPA for 15 min.
The target of assay [6] is Voltage-gated potassium channel subunit beta-2 (Rattus norvegicus) (UniProt P62483). The assay is described as follows: KvBeta enzyme negative modulators, primary screen, biochemical, NADPH fluorescence (AID 622;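 active means fluorescence slope higher than the sample average by over 3 SD, cut at about -0.22 in these data, passing the limit was not always enough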;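 further: slope of raw intensity against log time taken from 70 to 1610 s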). The note with it: recombinant KvBeta, 4-cyanobenzaldehyde reduction, at 10 µM, stronger effect = higher value.
Voltage-gated potassium channel subunit beta-2 (Rattus norvegicus), sequence (P62483 whole entry, looked up): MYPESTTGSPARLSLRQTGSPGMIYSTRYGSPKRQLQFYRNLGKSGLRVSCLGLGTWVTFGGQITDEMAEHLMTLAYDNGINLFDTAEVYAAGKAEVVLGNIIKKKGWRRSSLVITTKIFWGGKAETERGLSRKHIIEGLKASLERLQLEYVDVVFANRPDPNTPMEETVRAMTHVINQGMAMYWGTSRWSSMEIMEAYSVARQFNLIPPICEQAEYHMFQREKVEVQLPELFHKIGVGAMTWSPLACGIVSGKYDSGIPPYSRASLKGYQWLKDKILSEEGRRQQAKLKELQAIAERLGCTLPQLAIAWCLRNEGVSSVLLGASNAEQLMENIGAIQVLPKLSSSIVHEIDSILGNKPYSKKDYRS
For assay [7] the target is unchanged. The assay is described as follows: KvBeta positive modulators, primary screen, biochemical, NADPH fluorescence (AID 623;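 active means NADPH fluorescence slope more negative than the mean of all samples by about 3 SD, 99.7% confidence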;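 further: fluorescence intensity change per second fitted from 20 to 320 s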). The conditions noted are these: Recombinant KvBeta, NADPH fluorescence decrease slope, 10 min; at 10 µM; stronger effect = lower value.
Assay [8] deals with Alpha-2C adrenergic receptor (Homo sapiens) (UniProt P18825). Kind of assay: modulators of alpha2C/GIRK thallium flux, primary screen, cell-based, HEK293 alpha2C/GIRK1/2 (AID 624;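 active means fluorescence slope after compound addition differing from the mean of all screened samples at 99.7% confidence, in either direction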;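 further: slope of fluorescence ratio to pre-addition baseline per second over 15 to 24 s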). The note with it: thallium flux BTC fluorescence, at 10 µM, actives lie on both sides.
Alpha-2C adrenergic receptor (Homo sapiens), sequence (P18825 whole entry, looked up): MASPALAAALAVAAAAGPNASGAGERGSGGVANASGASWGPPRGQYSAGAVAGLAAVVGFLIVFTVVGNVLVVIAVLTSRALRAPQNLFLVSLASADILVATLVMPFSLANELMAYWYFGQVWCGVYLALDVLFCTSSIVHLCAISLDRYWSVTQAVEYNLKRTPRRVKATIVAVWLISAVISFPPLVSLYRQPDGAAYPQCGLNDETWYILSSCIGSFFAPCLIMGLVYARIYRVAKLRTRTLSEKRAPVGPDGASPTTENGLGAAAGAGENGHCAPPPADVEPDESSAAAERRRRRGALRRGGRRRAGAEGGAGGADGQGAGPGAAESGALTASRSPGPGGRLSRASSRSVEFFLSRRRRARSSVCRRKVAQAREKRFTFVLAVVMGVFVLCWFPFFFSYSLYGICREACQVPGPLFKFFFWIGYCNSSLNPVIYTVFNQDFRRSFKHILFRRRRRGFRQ
A short description of assay [9]: inhibitors of larval lipid processing in zebrafish, primary screen, whole organism, PED6 fluorescence, gall bladder and intestine (AID 686;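 active means a full or partial loss of lipid-probe fluorescence in the fish gall bladder, intestine or both, judged by eye; inactive means no fluorescence loss, or compound toxic to the fish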;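 further: larvae 5 to 7 days old with five fish per well; signal comes from phospholipase A2 cleavage of quenched PED6 carried via bile; overnight exposure to compound and PED6 before scoring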). The note with it: Zebrafish larvae PED6 lipid processing, fluorescence scoring; screened at 20 µM (by protocol).
Assay [10] is described as follows: inhibitors of Chlamydomonas gravitaxis, primary screen, whole organism, Chlamydomonas reinhardtii, WT vs cilia-less mutant, absorbance, 96-well (AID 463189;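 active means inhibition at or above 50% relative to wild type and mutant plate controls; inactive means inhibition below 50%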;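 further: 0% = wild type cc124 cells in DMSO and 100% = ciliumless bld1 mutant cells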). The note with it: OD600 absorbance, 2 days, at 10 µM, stronger effect = higher value.
Assay [11] is described as follows: inhibitors of Sendai virus-induced IRF3 signaling, primary screen, TLR/RLR signaling modifier project, cell-based, Sendai virus stimulus, luciferase, 10K MLSCN set (AID 602276;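 active means inhibition at or above 50% at 10 µM; inactive means inhibition below 50%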;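 further: firefly luciferase from ISG56 promoter only with Renilla not read in this screen; 0% = Sendai virus plus DMSO and 100% = medium plus DMSO without virus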). The conditions noted are these: HEK293 RL24 IRF3 luciferase reporter, at 10 µM, stronger effect = higher value.
Assay [12] is described as follows: inhibitors of poly I:C-induced TLR3 signaling, primary screen, cell-based, poly I:C stimulus, luciferase, 10K MLSCN set (AID 602277;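 active means inhibition of the reporter signal at or above 50%; inactive means inhibition below 50%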). The conditions noted are these: HEK293-TLR3 RL24 IRF3 luciferase reporter, at 10 µM, stronger effect = higher value.
[13] abbreviates: measured here: cell density z-score.
The mark [14] stands for this setting: measured here: nuclear c-Myc green intensity z-score.
The mark [15] stands for this setting: measured here: nuclear pErk red intensity z-score, stronger effect = higher value.

Several values for one entry are separate records, joined by “and”; a condition that tells them apart may be missing. Identical values can stand only once. Activity calls are given as the source filed them.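 How the source made its calls, unless noted: active means visually confirmed hit in the image check and inhibition above 20%; inconclusive means visually confirmed hit but inhibition not above 20%; inactive means no visual hit in the image check.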

Dual specificity protein phosphatase 6 (Homo sapiens), sequence (Q16828 whole entry, looked up): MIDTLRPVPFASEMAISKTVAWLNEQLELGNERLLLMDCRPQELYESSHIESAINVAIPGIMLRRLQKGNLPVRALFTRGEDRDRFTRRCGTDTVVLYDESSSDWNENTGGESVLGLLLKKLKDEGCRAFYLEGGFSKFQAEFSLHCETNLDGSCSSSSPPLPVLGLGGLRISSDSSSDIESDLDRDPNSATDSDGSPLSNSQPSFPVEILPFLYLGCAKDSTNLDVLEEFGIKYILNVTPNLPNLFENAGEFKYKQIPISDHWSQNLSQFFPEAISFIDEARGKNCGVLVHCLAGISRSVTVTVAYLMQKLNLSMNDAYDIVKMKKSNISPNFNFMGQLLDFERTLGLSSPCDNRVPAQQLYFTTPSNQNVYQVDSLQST

For `C=CCn1c(SCC(=O)NC23CC4CC(CC(C4)C2)C3)nc(O)cc1=O`, the cell count in assay [1] worked out at 629. Further, the inhibition in assay [1] is -3.7% (inactive); in assay [3] it was -39.7% (inactive); in assay [5], 7.83% (inactive); in assay [10], 12.5% (inactive); in assay [11], 17.8% (inactive); in [12] it was 24.6% (inactive). In addition, the inhibition of aggregation in assay [2] was -0.4% (inactive). The nuclei count is 103% in assay [2] and 129% in assay [3]. Besides, the results for the z-score in [4] (setting [13]), in [4] (setting [14]) and in [4] (setting [15]) were -0.394, -0.06 and 0.754, respectively. Also, the fluorescence slope in assay [6] was -0.532 (inactive). The NADPH fluorescence slope in assay [7] was -4.2e-05 (inactive). Moreover, the slope in [8] is 0.00471 (inactive). In assay [9], the outcome was inactive.

For the compound `CC(=O)[C@@]1(O)CC[C@H]2[C@@H]3CCC4=CC(=O)CC[C@]4(C)[C@H]3[C@@H](O)C[C@@]21C`, the cell count in [1] was found to be 623. In addition, the inhibition is 0.5% (inactive) in [1]; -142% (inactive) in [3]; -4.44% (inactive) in [5]; -7.94% (inactive) in [10]; 8.03% (inactive) in [11]; 38.5% (inactive) in assay [12]. For the same compound, the inhibition of aggregation in assay [2] was 16.3% (inactive). For the same compound, the results for the nuclei count in assay [2] and in assay [3] were 83% and 140%, respectively. Moreover, the z-score in [4] (setting [13]) was -0.503; in [4] (setting [14]) it was -0.682; in [4] (setting [15]), 0.228. Also, the fluorescence slope in assay [6] was -0.495 (inactive). For the same compound, the NADPH fluorescence slope in assay [7] is -5.2e-05 (inactive). Further, the slope in assay [8] was 0.00465 (inactive). Further, in assay [9], the compound was called inactive.

As to `Nc1nc(Cl)nc2c1ncn2[C@H]1C[C@H](O)[C@@H](CO)O1`, in assay [1], the cell count was 522 and 557. Also, the inhibition was -10.7% (inactive) and -11.5% (inactive) in [1]; -143% (inactive) and -17% (inactive) in [3]; 7.39% (inactive) and -2.46% (inactive) in [5]; 18.6% (inactive) and -15.6% (inactive) in assay [10]; 12.3% (inactive) and 18.7% (inactive) in assay [11]; 41.2% (inactive) and 27.6% (inactive) in assay [12]. Also, the inhibition of aggregation in [2] was -36.7% (inactive). In addition, the nuclei count was 10% in assay [2]; 133% and 106% in assay [3]. Besides, the z-score in assay [4] (setting [13]) is 1.67 and -3.27; in [4] (setting [14]), -1.09 and -0.338; in [4] (setting [15]), -0.372 and -0.606. Besides, the fluorescence slope in assay [6] is -0.46 (inactive) and -0.431 (inactive). For the same compound, in [7], the NADPH fluorescence slope was -2e-05 (inactive) and -2.2e-05 (inactive). Further, the slope in [8] is 0.00559 (inactive) and 0.00513 (inactive). In addition, the call in [9] was inactive.

For the compound `CCC(=O)Oc1ccc(/C(CC)=C(\CC)c2ccc(OC(=O)CC)cc2)cc1`, the cell count in [1] came to 550. For the same compound, the inhibition in assay [1] is -4.1% (inactive); in assay [3] it was -13.5% (inactive); in assay [5], 3.45% (inactive); in [10] it was 9.5% (inactive); in assay [11], 11.1% (inactive); in [12], 42.9% (inactive). The inhibition of aggregation in assay [2] is 3.5% (inactive). For the same compound, the nuclei count in assay [2] was 97.5%; in assay [3], 127%. Further, the z-score in [4] (setting [13]) was -0.723; in assay [4] (setting [14]), 0.714; in assay [4] (setting [15]), 1.03. In assay [6], the fluorescence slope is -0.443 (inactive). For the same compound, in assay [7], the NADPH fluorescence slope is -5.7e-05 (inactive). For the same compound, the slope in [8] is 0.00761 (inactive). Further, in [9], the compound was classed as inactive.

For the compound `CCOC(=O)C1CSc2[nH]c(=O)sc2C1c1ccccc1` (stereo not given), in assay [1], the cell count turned out to be 537. The inhibition in [1] was -1.3% (inactive); in assay [3], -19.3% (inactive); in assay [5], -1.12% (inactive); in assay [10] it was -4.31% (inactive); in [11], 5.91% (inactive); in assay [12], 99.1% (active). In [2], the inhibition of aggregation was -4% (inactive). Moreover, the values for the nuclei count in assay [2] and in [3] were 126% and 144%, respectively. Also, the values for the z-score in assay [4] (setting [13]), in [4] (setting [14]) and in [4] (setting [15]) were 0.417, -0.0363 and 0.692, respectively. Also, the fluorescence slope in assay [6] is -0.378 (inactive). In addition, in assay [7], the NADPH fluorescence slope is -6.9e-05 (inactive). Also, the slope in assay [8] is 0.00596 (inactive). For the same compound, the compound was called inactive in assay [9].
